# Results: the supplement of paper PMC11172423
# A number with no mark means an inactive call.
# System: Falciformispora senegalensis CBS197.79
# Test: growth relative to untreated control; higher = less inhibition, active = 20 or less
# Settings: 100 µM
# How it was run: (§1)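 Compound at 100 or 25 µM was applied for 7 days at 37 °C to hyphal fragments of M. mycetomatis MM55 or F. senegalensis CBS197.79 in 96-well plates. Fragments were suspended in colourless RPMI 1640 with L-glutamine and MOPS at 68–72% transmission at 660 nm, and viability was read with MTS (2 h, 490 nm) or resazurin (600 nm). Growth is reported as blank-corrected metabolic activity relative to the blank-corrected untreated growth control.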
row,Compound,growth [%]
1,CN/C(=N\[N+](=O)[O-])NCc1cnc(Cl)s1,85.7
2,CC(F)c1ncnc(NCCc2ccc(OC(F)(F)F)cc2)c1Cl (stereo not drawn),82.9
3,CN(C)CCn1c(Nc2cc(Cl)cc(C(F)(F)F)c2)nc2cnc(NC3CCCC3)cc21,105
4,CNC(=O)c1cc(Cl)cc(C)c1NC(=O)c1cc(Br)nn1-c1ncccc1Cl,94.4

# System: Madurella mycetomatis MM55
# Test: as above
# Settings: 25 µM
# How it was run: as §1
row,Compound,growth
1,O=C1C=C(N(Cc2ccc(Cl)nc2)CC(F)F)CO1,92.5%
2,C/C=C(\C)C(=O)O[C@H]1C[C@@H](OC(C)=O)[C@@]2(C(=O)OC)CO[C@H]3[C@@H](O)[C@@](C)([C@]45O[C@@]4(C)[C@H]4C[C@@H]5O[C@@H]5OC=C[C@@]54O)[C@H]4[C@]1(CO[C@]4(O)C(=O)OC)[C@@H]32,130%
3,CC1(C)C(/C=C(\Cl)c2ccc(Cl)cc2)C1C(=O)OC(C#N)c1ccc(F)c(Oc2ccccc2)c1 (stereo not drawn),119%
4,CC1(Nc2ncc3nc(Nc4cc(Cl)cc(C(F)(F)F)c4)n(C4CCNC4)c3n2)CC1 (stereo not drawn),6.99% (active)
5,N#Cc1nn(-c2c(Cl)cc(C(F)(F)F)cc2Cl)c(NCc2ccccn2)c1SC(F)F,47.2%
6,CCS(=O)c1c(C#N)nn(-c2c(Cl)cc(C(F)(F)F)cc2Cl)c1N (stereo not drawn),91.7%
7,CN/C(=N/CC1CCOC1)N[N+](=O)[O-] (stereo not drawn),90.9%
8,Cc1nc(N(C)C)nc(OC(=O)N(C)C)c1C,109%
9,CN1CCN(C(=O)O[C@H]2c3nccnc3C(=O)N2c2ccc(Cl)cn2)CC1,72.7%
10,CN(C)CCn1c(Nc2cc(Cl)cc(C(F)(F)F)c2)nc2cnc(NC3CCC3)cc21,80.9%
11,O=C(NC(=O)c1c(F)cccc1F)Nc1ccc(Cl)c(Oc2ncc(C(F)(F)F)cc2Cl)c1,46.7%
12,CC1(C)C(C=C(Cl)Cl)C1C(=O)OC(C#N)c1ccc(F)c(Oc2ccccc2)c1 (stereo not drawn),115%
13,Cc1sc2c(c1C)C(c1ccc(Cl)cc1)=N[C@@H](CC(=O)OC(C)(C)C)c1nnc(C)n1-2,97.1%
14,CC(F)c1ncnc(NCCc2ccc(OC(F)(F)F)cc2)c1Cl (stereo not drawn),11% (active)
